The antibiotic and cytotoxicity screens of Wong et al. (2023)
Hit rate of the full screen: of about 39,000 compounds, about 1,500 (3.8%) were called active. For the sample, actives were picked, then their nearest neighbours and some compounds at random.

System: HSkMC (human skeletal muscle cells)
Assay: cytotoxicity call (relative viability < 0.9)
Conditions: 10 µM

| SMILES | cytotoxicity call |
| --- | --- |
| CCCC#Cc1cnc2c(c1)C(=O)N([C@H](C)CO)C[C@H](C)[C@H](CN(C)S(=O)(=O)c1cn(C)cn1)O2 | inactive |
| Cc1ccc(S(=O)(=O)N(C)C[C@@H]2Oc3c(NC(=O)Nc4ccc(C(F)(F)F)cc4)cccc3C(=O)N([C@H](C)CO)C[C@H]2C)cc1 | inactive |
| C[C@H]1CN([C@@H](C)CO)C(=O)Cc2cc(NC(=O)C3CCCCC3)ccc2O[C@@H]1CN(C)Cc1ccc(Oc2ccccc2)cc1 | inactive |
| CC(C)OC(=O)c1nnc(N)[nH]1 | inactive |
| C[C@@H]1CN([C@H](C)CO)C(=O)c2cc(NC(=O)Nc3ccc(C(F)(F)F)cc3)ccc2O[C@@H](C)CCCCO[C@@H]1CN(C)Cc1ccncc1 | active |
| O=C(NC1Cc2ccccc2C1)[C@H]1[C@H](CO)[C@H]2Cn3c(cccc3=O)[C@H]2N1C(=O)c1cnccn1 | inactive |
| CCOc1ccc(C(=O)Nc2ccc(N3CCN(C(=O)c4cccs4)CC3)c(Cl)c2)cc1Br | inactive |
| C[C@@H]1CN([C@H](C)CO)C(=O)c2cc(NC(=O)Nc3ccc(F)cc3)ccc2O[C@H]1CN(C)Cc1ccc(Oc2ccccc2)cc1 | inactive |
| C[C@@H]1CN([C@H](C)CO)C(=O)c2cc(NC(=O)Nc3ccccc3)ccc2O[C@H]1CN(C)C(=O)Nc1cccc2ccccc12 | inactive |
| COc1ccc(S(=O)(=O)N(C)C[C@H]2Oc3c(NC(=O)c4cc(C)nn4C)cccc3C(=O)N([C@H](C)CO)C[C@H]2C)cc1 | inactive |
| C[C@H]1C(=O)C(=O)[C@@H]2O[C@@H]2C1=O | inactive |
| O=C(Nc1ccc(C(F)(F)F)cc1)Nc1ccc2c(c1)[C@H]1C[C@H](CC(=O)N3CCc4ccccc4C3)O[C@H](CO)[C@H]1O2 | active |
| C[C@H]1CN([C@@H](C)CO)S(=O)(=O)c2ccc(C3=CCCC3)cc2O[C@@H]1CN(C)C(=O)c1cnccn1 | inactive |
| C[C@@H]1CCCCO[C@H](CN(C)Cc2ccc(Cl)c(Cl)c2)[C@H](C)CN([C@@H](C)CO)C(=O)c2cc(NS(=O)(=O)c3ccc(F)cc3)ccc2O1 | active |
| N#Cc1cc(F)cc(Oc2ccc(S(=O)(=O)C(F)F)c3c2CC(F)(F)[C@@H]3O)c1.N#Cc1cc(F)cc(Oc2ccc(S(=O)(=O)C(F)F)c3c2CC(F)(F)[C@H]3O)c1 | inactive |
| C=CC[C@@H](CC(=O)N[C@@H](CO)Cc1ccccc1)C(=O)NC[C@@H](OC(=O)[C@@H](CC=C)Cc1ccc(F)cc1)c1ccccc1 | inactive |
| COc1cc(NC(=O)c2cccc(-n3cc(NC(=O)Nc4cccc(C)c4)cn3)c2)cc(OC)c1OC | active |
| C[C@H]1CN([C@@H](C)CO)C(=O)c2cc(NC(=O)Nc3ccc(C(F)(F)F)cc3)ccc2O[C@H]1CN(C)S(=O)(=O)c1ccc(F)cc1 | inactive |
| COc1cc(OC)cc(C(=O)Nc2nc(-c3ccc4c(c3)CCN4C(=O)CN3CCOCC3)cs2)c1 | inactive |
| O=C(NC1CCN(CCCCC2(C(=O)NCC(F)(F)F)c3ccccc3-c3ccccc32)CC1)c1ccccc1-c1ccc(C(F)(F)F)cc1 | active |
| C[C@@H]1CCCCO[C@@H](CN(C)Cc2ccc(C(=O)O)cc2)[C@H](C)CN([C@H](C)CO)C(=O)c2cc(NC(=O)NC3CCCCC3)ccc2O1 | inactive |

| SMILES | cytotoxicity call |
| --- | --- |
| C[C@@H]1CN([C@@H](C)CO)C(=O)c2c(c3ccccc3n2C)-c2ccccc2CO[C@@H]1CN(C)C(=O)[C@H](C)c1ccccc1 | inactive |
| C[C@H](CO)N1C[C@H](C)[C@H](CN(C)Cc2ccc(-c3ccccc3)cc2)Oc2ccc(NS(=O)(=O)c3ccccc3)cc2C1=O | inactive |
| C[C@H](CO)N1C[C@H](C)[C@@H](CN(C)Cc2ccc(C(F)(F)F)cc2)OCCCC[C@H](C)Oc2ccc(NC(=O)Nc3ccccc3)cc2C1=O | inactive |
| Cc1noc(C)c1NC(=O)Nc1ccc2c(c1)C(=O)N([C@@H](C)CO)C[C@@H](C)[C@H](CN(C)Cc1ccc(C(F)(F)F)cc1)O2 | inactive |
| C[C@H](CO)N1C[C@H](C)[C@@H](CN(C)Cc2ccncc2)OCCCC[C@H](C)Oc2ccc(NC(=O)Nc3ccc(C(F)(F)F)cc3)cc2C1=O | inactive |
| COc1ccc(NC(=O)N(C)C[C@H]2Oc3c(NC(=O)C4CC4)cccc3C(=O)N([C@H](C)CO)C[C@H]2C)cc1 | inactive |
| C[C@@H]1CN([C@@H](C)CO)C(=O)c2cccc(NC(=O)Nc3cccc4ccccc34)c2O[C@H]1CN(C)C(=O)Nc1cccc2ccccc12 | inactive |
| COc1ccc(S(=O)(=O)N(C)C[C@@H]2Oc3ccc(NC(=O)Nc4ccc(Cl)c(Cl)c4)cc3CC(=O)N([C@@H](C)CO)C[C@@H]2C)cc1Cl | active |
| COc1ccc(NC(=O)N(C)C[C@@H]2Oc3c(NC(=O)Nc4cccc5ccccc45)cccc3C(=O)N([C@H](C)CO)C[C@@H]2C)cc1 | inactive |
| Cc1ccc(C(=O)Nc2ccc(Oc3cc4cnn(C)c4cc3-c3cn[nH]c3)c(F)c2)c(=O)n1-c1ccc(F)cc1 | active |
| COc1cccc(NC(=O)N2C[C@H](O)COC[C@@H]3O[C@@H](CC(=O)NC4Cc5ccccc5C4)CC[C@H]32)c1 | inactive |
| C[C@@H]1CCCCO[C@H](CN(C)C(=O)CCC(F)(F)F)[C@H](C)CN([C@@H](C)CO)C(=O)c2cc(NS(=O)(=O)c3cccs3)ccc2O1 | inactive |
| COc1ccc(NC(=O)Nc2ccc3c(c2)CC(=O)N([C@H](C)CO)C[C@H](C)[C@H](CN(C)Cc2ccc(Oc4ccccc4)cc2)O3)cc1 | inactive |
| C[C@@H]1CN([C@H](C)CO)C(=O)c2cc(NC(=O)C3CCCCC3)ccc2O[C@@H](C)CCCCO[C@H]1CN(C)S(=O)(=O)c1ccccc1 | inactive |
| CC(C)NC(=O)Nc1ccc2c(c1)CC(=O)N([C@@H](C)CO)C[C@@H](C)[C@@H](CN(C)Cc1ccc3c(c1)OCO3)O2 | inactive |
| COc1ccc(COC[C@@]23Oc4ccccc4[C@@H](NC(=S)N2C)[C@@H]3CO[Si](C)(C)C(C)(C)C)cc1 | inactive |
| Cc1noc(C)c1NC(=O)Nc1ccc2c(c1)C(=O)N([C@H](C)CO)C[C@@H](C)[C@@H](CN(C)Cc1ccc3c(c1)OCO3)OCCCC[C@@H](C)O2 | inactive |
| C[C@@H]1CCCCO[C@@H](CN(C)Cc2ccc3c(c2)OCO3)[C@@H](C)CN([C@@H](C)CO)C(=O)c2cc(NC(=O)Cc3ccccc3)ccc2O1 | inactive |
| COc1nsnc1N1CCOCC1 | inactive |
| CO[C@H](C(=O)N(C)C[C@H]1OCc2ccccc2-c2c(n(C)c3ccccc23)C(=O)N([C@@H](C)CO)C[C@H]1C)c1ccccc1 | inactive |
| COc1cc(NC(=O)Cn2cnc3c2c(=O)n(C)c(=O)n3C)cc(OC)c1OC | inactive |

| SMILES | cytotoxicity call |
| --- | --- |
| C[C@@H]1CN([C@@H](C)CO)S(=O)(=O)c2ccc(C#C[C@@H](C)O)cc2O[C@H]1CN(C)C(=O)C1CCCCC1 | inactive |
| C[C@H]1CCCCO[C@@H](CN(C)C(=O)NC2CCCCC2)[C@@H](C)CN([C@@H](C)CO)C(=O)c2cc(NC(=O)Nc3ccc(C(F)(F)F)cc3)ccc2O1 | inactive |
| COc1ccc(NC(=O)Nc2cccc3c2O[C@H](CN(C)Cc2ccc(Oc4ccccc4)cc2)[C@H](C)CN([C@H](C)CO)C3=O)cc1 | inactive |
| C[C@@H]1CCCCO[C@H](CN(C)C(=O)Cc2ccccc2)[C@H](C)CN([C@@H](C)CO)C(=O)c2cc(NC(=O)Nc3ccc(C(F)(F)F)cc3)ccc2O1 | active |
| CN(C)CC[C@H](CSc1ccccc1)Nc1ccc(S(=O)(=O)NC(=O)c2ccc(N3CCN(Cc4ccccc4-c4ccc(Cl)cc4)CC3)cc2)cc1[N+](=O)[O-] | inactive |
| C[C@@H]1CCCCO[C@@H](CN(C)S(=O)(=O)c2ccc(Cl)cc2)[C@H](C)CN([C@@H](C)CO)C(=O)c2cc(NS(=O)(=O)c3cccs3)ccc2O1 | inactive |
| OCc1ncc[nH]1 | inactive |
| Oc1ccc(F)c2ccccc12 | inactive |
| COc1ccc(S(=O)(=O)Nc2ccc3c(c2)CC(=O)N([C@H](C)CO)C[C@H](C)[C@H](CN(C)Cc2ccc(Cl)c(Cl)c2)O3)cc1 | active |
| Cc1ccc(S(=O)(=O)N(C)C[C@@H]2Oc3ccc(NC(=O)CCCN(C)C)cc3C(=O)N([C@@H](C)CO)C[C@@H]2C)cc1 | inactive |
| CN(C)c1ccc2c(=O)[nH][nH]c(=O)c2c1 | inactive |
| C[C@@H]1CCCCO[C@H](CN(C)Cc2ccc(C(F)(F)F)cc2)[C@@H](C)CN([C@H](C)CO)C(=O)c2cc(NC(=O)NC3CCCCC3)ccc2O1 | inactive |
| C[C@H](CO)N1C[C@H](C)[C@@H](CN(C)C(=O)Nc2cccc3ccccc23)Oc2ccc(NC(=O)Cc3ccccc3)cc2CC1=O | active |
| C[C@H]1CN([C@@H](C)CO)C(=O)c2cc(C#CC3(O)CCCC3)cnc2O[C@H]1CN(C)C(=O)C1CCCCC1 | inactive |
| COc1ccc(CN(C)C[C@@H]2Oc3c(NC(=O)c4cc(C)nn4C)cccc3C(=O)N([C@H](C)CO)C[C@H]2C)cc1 | inactive |
| COc1ccc(S(=O)(=O)Nc2ccc3c(c2)C(=O)N([C@@H](C)CO)C[C@@H](C)[C@H](CN(C)S(C)(=O)=O)O3)cc1 | inactive |
| C[C@@H]1CN([C@@H](C)CO)C(=O)c2cc(NC(=O)Nc3ccc4c(c3)OCO4)ccc2O[C@H]1CN(C)C(=O)Nc1ccc(C(F)(F)F)cc1 | inactive |
| COC(=O)[C@@H](N)c1cccc(OC)c1 | inactive |
| C[C@@H]1CCCCO[C@H](CN(C)Cc2ccncc2)[C@H](C)CN([C@@H](C)CO)C(=O)c2cc(NC(=O)Nc3ccc(F)cc3)ccc2O1 | inactive |
